Nine compounds from PubChem BioAssay (NCI) can be followed below.

Several values for one entry are separate records, joined by “and”; a condition that tells them apart may be missing. Equal entries are not always repeated. About 83,000 compounds went through this panel and 20% of them were active in at least one assay; those are over-represented in the sample as a whole.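 The test compound was applied at a single concentration to cells in 96-well plates for 48 hours, and percent growth was recorded.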 Some structures have more than one record in an assay (separate samples or runs), and their calls can disagree. Activity calls are given as the source filed them. The calls were made as follows: active = growth percent below 10; inactive = the rest.

Common to all, as to assay: NCI-60 one-dose screen, 48 h (100 = growth as untreated, 0 = no growth, -100 = all killed)
In one assay the test system is BT-549 breast. As to conditions: 10 µM.
In another assay the test system is MDA-MB-435 melanoma. As to conditions: 10 µM.
A further assay has as its system SW-620 colon. As to conditions: 10 µM.
A further assay has as its system MCF7 breast.
In a further assay the test system is HCT-116 colon. The conditions noted are these: 10 µM.
A further assay has as its system HCC-2998 colon. The conditions noted are these: 10 µM.
The test system of a further assay is KM12 colon. As to conditions: 10 µM.
In the next assay the test system is T-47D breast. As to conditions: 10 µM.

In the case of `C#CCN(Cc1ccc2nc(N)[nH]c(=O)c2c1)c1ccc(C(=O)NC(CCC(=O)O)C(=O)O)cc1` (stereo not given), the growth with BT-549 breast was 76.9% (inactive); in the assay with MDA-MB-435 melanoma it was 90.7% (inactive); in the assay on SW-620 colon it was 61.8% (inactive); in the assay on MCF7 breast (10 µM), 22.4% (inactive); in the assay on HCT-116 colon it was 45.7% (inactive); in the assay with HCC-2998 colon, 31.6% (inactive). Moreover, the growth in the assay on KM12 colon is 70.2% (inactive).
With `Cc1cc(N(CCOS(C)(=O)=O)CCOS(C)(=O)=O)ccc1C=Nc1ccc(-c2nc(Cc3ccccc3)sc2C)cc1`, the growth in the assay with T-47D breast was 20.5% (inactive); with BT-549 breast, 52.8% (inactive); in the assay with MDA-MB-435 melanoma, 63.2% (inactive); in the assay on SW-620 colon, 61.6% (inactive); in the assay on MCF7 breast (10 µM) it was 36.8% (inactive); in the assay on HCT-116 colon, 63.4% (inactive). Also, the figures for the growth in the assay on HCC-2998 colon and with KM12 colon were -28.3% (active) and 68.7% (inactive), respectively.
Consider `Cc1ccc(Sc2ccccc2N)cc1`, for which the growth in the assay on T-47D breast was 99.8% (inactive); in the assay on BT-549 breast, 89.8% (inactive); in the assay on MDA-MB-435 melanoma it was 120% (inactive); in the assay with SW-620 colon, 58.3% (inactive); with MCF7 breast (10 µM) it was 53.7% (inactive); in the assay with HCT-116 colon, 55.8% (inactive). Moreover, the values for the growth in the assay on HCC-2998 colon and in the assay on KM12 colon were 132% (inactive) and 102% (inactive), respectively.
Turning to `CN(C)CCOC1(Cc2ccc(Cl)cc2Cl)CCC(C(C)(C)C)CC1` (stereo not given), the growth in the assay on T-47D breast is -21.2% (active) and -41.1% (active); in the assay on BT-549 breast, 58.8% (inactive) and 24% (inactive); in the assay on MDA-MB-435 melanoma it was 11% (inactive) and -57.6% (active); in the assay with SW-620 colon it was -51.8% (active) and -57.6% (active); in the assay with MCF7 breast (10 µM), -46.4% (active) and -87.7% (active); in the assay with HCT-116 colon, 13.2% (inactive) and -81.3% (active). The growth with HCC-2998 colon was -92.9% (active) and -95.5% (active); in the assay with KM12 colon, 20.2% (inactive) and -46.6% (active).
Consider `C=C1C(=O)OC2CC1C(OC(C)=O)C/C(C)=C/CC/C(C)=C\CCC2(C)O` (stereo not given), for which the growth in the assay on T-47D breast is 4.13% (active); with BT-549 breast it was -83.9% (active); with MDA-MB-435 melanoma, 18.6% (inactive); in the assay on SW-620 colon, 1.39% (active); with MCF7 breast (10 µM), 10.6% (inactive); in the assay on MCF7 breast (100 µM) it was -90.9% (active). Besides, the growth in the assay with HCT-116 colon is -64.7% (active); with HCC-2998 colon it was -51.2% (active); in the assay with KM12 colon, 23.2% (inactive).
Turning to `O=[N+]([O-])c1cc[n+]([O-])cc1`, the growth in the assay on T-47D breast was 120% (inactive); in the assay with BT-549 breast it was 92.4% (inactive); with MDA-MB-435 melanoma, 112% (inactive); in the assay with SW-620 colon it was 99.3% (inactive); with MCF7 breast (10 µM), 97.6% (inactive); in the assay on HCT-116 colon it was 107% (inactive). Also, the growth is 97% (inactive) with HCC-2998 colon and 104% (inactive) with KM12 colon.
For `COc1cc([C@@H]2c3cc4c(cc3[C@@H](Nc3ccc(NC(=O)c5cc([N+](=O)[O-])cn5C)cc3)[C@H]3COC(=O)[C@H]23)OCO4)cc(OC)c1O`, the growth with MCF7 breast (100 µM) is 5.63% (active).
As for `COc1ccc(C(=O)C(CN(C)C)CN(C)C)cc1`, the growth in the assay with T-47D breast was 9.04% (active); in the assay on BT-549 breast it was 112% (inactive); in the assay with MDA-MB-435 melanoma, 36.8% (inactive); with SW-620 colon, -80.5% (active); in the assay on MCF7 breast (10 µM), 14.3% (inactive); in the assay on HCT-116 colon it was 4.91% (active). Besides, the growth in the assay with HCC-2998 colon is 109% (inactive); with KM12 colon it was 108% (inactive).
`CC1=CC(=C(c2ccc(N)cc2)c2ccc(N)cc2)C=CC1=N`: the growth is 3.11% (active) and 11.3% (inactive) with T-47D breast; 5.57% (active) and 81.8% (inactive) with BT-549 breast; 13.6% (inactive) and 24% (inactive) with MDA-MB-435 melanoma; 17.2% (inactive) and 39.1% (inactive) with SW-620 colon; 9.83% (active) and 19.6% (inactive) with MCF7 breast (10 µM); 14% (inactive) and 11.5% (inactive) in the assay with HCT-116 colon. Besides, the growth with HCC-2998 colon is 21.1% (inactive) and 48.1% (inactive); with KM12 colon, 0.202% (active) and 9.48% (active).
